Out of some 2,100 compounds screened, about 480 (23%) were called active. About 5% were inconclusive and are not listed. A selection follows. Results with a measured potency or affinity are listed apart. A number with no mark means an inactive call.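 How the source made its calls: active means fitted curve reaches 40% activation at or below the top valid concentration, in every replicate test; inconclusive means replicate tests disagree on the call; inactive means the rest, including activity in the opposite direction.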
Test: activators raising PGC1a acetylation in cells, dose response, cell-based, cherry-picked samples, set 6 (AID 720513);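 further: cells made to overexpress flag tagged PGC1a plus GCN5 acetyltransferase by viral infection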
Settings: U2OS PGC1a acetylation AlphaLISA, overnight, 0 = neutral, -100 = inhibitor control; series mostly up to 19.5 µM; activation (acetylation increase): at the top concentration

First: COC(=O)c1[nH]c2ccc(F)cc2c1NS(=O)(=O)c1ccc(OC)cc1OC
Second: COc1ccccc1NS(=O)(=O)c1cc(NC(=O)c2[nH]c(C)c(C(C)=O)c2C)ccc1N1CCOCC1
The “activation (acetylation increase)” value of the first is lower: -6.12% for the first, 38.3% for the second.

Going from `O=C(C[C@H]1CC[C@@H](NC(=O)c2ccccc2)[C@H](CO)O1)Nc1ccc(-c2ccccc2)cc1` to `O=C(C[C@H]1C[C@H]2c3cc(NC(=O)C4CCC4)ccc3O[C@H]2[C@H](CO)O1)NCc1ccc(-c2ccccc2)cc1`, the “activation (acetylation increase)” value rises from -60.5% to 14%.

Going from `COc1ccc(CCN2C(=O)N(c3ccc(OC)cc3)C(=O)C2CC(=O)Nc2ccccc2)cc1` (stereo not given) to `COc1ccc(NC(=O)[C@H](Cc2c[nH]c3ccccc23)NC(=O)[C@@H]2Cc3ccccc3CN2)cc1`, the “activation (acetylation increase)” value rises from 0.037% to 3.84%.

Going from `Cc1[nH]c2ccccc2c1C(=O)/C=C/c1ccccc1` to `Cc1c(NC(=O)COC(=O)c2ccccc2O)c(=O)n(-c2ccccc2)n1C`, the “activation (acetylation increase)” value rises from -28.1% to 15.7%.

First: CC(=O)c1ccc(N2CCN(C(=O)c3ccc4nc[nH]c4c3)CC2)cc1
Second: CCN(C(=O)CN1CCN(c2ccccc2O)CC1)c1c(N)n(Cc2ccccc2)c(=O)[nH]c1=O
The “activation (acetylation increase)” value of the first is higher: 16.3% for the first, 1.96% for the second.

Compared with `CSc1nsc(SC)c1NC(=O)Nc1ccccc1C`, `O=C(Nc1cccc(Cl)c1)Nc1ccc2c(c1)OCO2` is lower in “activation (acetylation increase)” value: 25.9% for the first, 8.19% for the second.

Going from `CC1CCN(S(=O)(=O)c2ccc(Oc3ccc([N+](=O)[O-])cc3)cc2)CC1` to `O=S(=O)(Nc1ccccc1N1CCCCC1)c1ccc(F)cc1`, the “activation (acetylation increase)” value falls from 36% to 29.9%.

Going from `COCc1c(C(=O)Nc2cccc(S(=O)(=O)N3CCCCC3)c2)oc2ccccc12` to `COc1cccc(NC(=O)c2ccccc2-c2ccccc2C(=O)O)c1`, the “activation (acetylation increase)” value falls from 21.3% to 11.2%.

Compared with `CCOc1ccc(NC(=O)c2cccc3c2C(=O)N(CCOC)C3)cc1`, `C[C@H]1CN([C@@H](C)CO)C(=O)Cc2cc(NC(=O)Nc3ccccc3)ccc2O[C@@H]1CN(C)Cc1ccccc1` is lower in “activation (acetylation increase)” value: 1.21% for the first, -36.2% for the second.

Going from `C[C@@H]1CN([C@H](C)CO)C(=O)Cc2cc(NC(=O)Cc3ccccc3)ccc2O[C@@H]1CN(C)S(C)(=O)=O` to `C[C@H]1CN([C@@H](C)CO)C(=O)Cc2cc(NS(C)(=O)=O)ccc2O[C@@H]1CN(C)Cc1ccc2c(c1)OCO2`, the “activation (acetylation increase)” value falls from 14.9% to 1.57%.

First: C[C@H]1CCCCO[C@H](CN(C)Cc2ccc3c(c2)OCO3)[C@@H](C)CN([C@@H](C)CO)C(=O)c2cc(NC(=O)Nc3ccc(C(F)(F)F)cc3)ccc2O1
Second: C[C@@H]1CN([C@H](C)CO)C(=O)c2cc(NC(=O)CCCCCC(=O)Nc3ccccc3N)ccc2O[C@H]1CN(C)S(=O)(=O)c1ccc(Cl)cc1
The “activation (acetylation increase)” value of the first is lower: -95.8% for the first, 12.1% for the second.

First: Cc1ccccc1Cn1cnc2c(nnn2Cc2ccc(F)cc2)c1=O
Second: COc1ccc(Cn2nnnc2CN(Cc2cc3ccc(C)cc3[nH]c2=O)C2CCCC2)cc1
The “activation (acetylation increase)” value of the first is higher: -4.71% for the first, -14.1% for the second.

First: O=C1Nc2c(Br)cc(Br)c3cccc1c23
Second: O=C1c2ccsc2SCCN1Cc1cccc(Cl)c1
The “activation (acetylation increase)” value of the first is higher: 1.42% for the first, -1.83% for the second.

First: COc1ccc(-c2cnc3c(c2)C(=O)N([C@H](C)CO)C[C@H](C)[C@H](CN(C)S(=O)(=O)c2cccs2)O3)cc1
Second: C[C@H]1CN([C@@H](C)CO)C(=O)c2cc(-c3cccc(C(=O)N(C)C)c3)cnc2O[C@@H]1CN(C)S(=O)(=O)c1ccc(F)cc1
The “activation (acetylation increase)” value of the first is higher: 4.64% for the first, -3.94% for the second.

Going from `C[C@@H]1CN([C@@H](C)CO)C(=O)c2cc(C#CCN(C)C)cnc2O[C@@H]1CN(C)S(=O)(=O)c1cn(C)cn1` to `C[C@H](CO)N1C[C@H](C)[C@@H](CN(C)Cc2ccccc2F)Oc2ncc(Br)cc2C1=O`, the “activation (acetylation increase)” value falls from 15.9% to 9.64%.

Going from `Cc1cccc(N2C(=O)C(Cl)=C(N3CCOCC3)C2=O)c1` to `O=C(O)c1cc(-c2ccc3c(c2)OCO3)nc2ccccc12`, the “activation (acetylation increase)” value falls from -2.12% to -21.2%.

First: O=S(=O)(c1cccs1)N1CCCCN2[C@H](CO)[C@H](c3ccc(/C=C/c4ccccc4)cc3)[C@H]2C1
Second: O=C(NC[C@@H]1N[C@@H](CO)[C@H]1c1ccc(C2=CCCCC2)cc1)c1ccc(F)cc1
The “activation (acetylation increase)” value of the first is lower: -41.3% for the first, 21.8% for the second.

First: CCCN(CCC)S(=O)(=O)c1ccc(C(=O)Nc2nnc(CSC)o2)cc1
Second: CCc1ccc(C(=O)CN(C#N)c2nc(C)cc(C)n2)cc1
The “activation (acetylation increase)” value of the first is higher: -2.17% for the first, -61% for the second.

First: Cc1noc(C)c1S(=O)(=O)Nc1ccc2c(c1)C(=O)N([C@@H](C)CO)C[C@@H](C)[C@@H](CN(C)S(=O)(=O)c1ccccc1)O2
Second: O=S(=O)(C/C(=C/CO)S(=O)(=O)c1ccccc1)c1ccccc1
The “activation (acetylation increase)” value of the first is higher: 15% for the first, -51.6% for the second.

Going from `OCC1OC(Oc2c(Br)cc(Br)cc2Br)C(O)C(O)C1O` (stereo not given) to `Clc1ccc2nc(COc3ccccc3)[nH]c2c1`, the “activation (acetylation increase)” value rises from 15.7% to 35%.

In the case of `CCCCCCNC(=O)O[C@@]12CN(S(=O)(=O)c3ccc(C)cc3)C[C@]1(O)Cn1c(=O)n(CCCCCC)c(=O)n1C2`, the “activation (acetylation increase)” value is reported as -18.4%.

For `O=C(CN1C(=O)NC2(CCc3ccccc32)C1=O)c1ccc(Br)cc1` (stereo not given), the “activation (acetylation increase)” value was 31% [at 10 µM].

Going from `C[C@@H]1CN([C@H](C)CO)C(=O)Cc2cc(NC(=O)Nc3ccccc3)ccc2O[C@H]1CN(C)Cc1ccccc1` to `COc1ccc(S(=O)(=O)N(C)C[C@@H]2Oc3ncc(-c4ccccc4)cc3C(=O)N([C@H](C)CO)C[C@@H]2C)cc1`, the “activation (acetylation increase)” value rises from 5.21% [at 21 µM] to 24% [at 21 µM].

With `CO[C@H](CN(C)S(=O)(=O)c1ccc(Cl)cc1)[C@H](C)CN([C@H](C)CO)S(=O)(=O)c1cccc(Cl)c1` the “activation (acetylation increase)” value was 43.3% [at 18 µM].
